Values joined by “and” are separate entries in the source; they are usually repeats but may differ in a detail not shown here. Identical values can stand only once. Active and inactive are the calls of the source. Unless noted, no stated cut-off is given here; in the data, active means inhibition above about 80%; inactive means the rest.
Key:
[1] = LFS_MB_P medulloblastoma growth inhibition, cell-based, chromothripsis tumors, cisplatin or BGB combos (AID 1671449); conditions: LFS_MB_P medulloblastoma cells;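 further: cells exposed for 96 hours; 0% = vehicle DMSO and 100% = killing by high DMSO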
[2] = HDN33 neuroblastoma growth inhibition, cell-based, chromothripsis tumors, cisplatin or BGB combos (AID 1671450); conditions: HDN33 neuroblastoma cells, stronger effect = higher value;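 further: cells exposed to compound for four days; 0% = vehicle DMSO and 100% = cell killing by high DMSO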
[3] = ICB984 medulloblastoma cell growth inhibition, synergistic combos for chromothripsis tumors, cisplatin or BGB combos (AID 1671451; call rule not given here;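 further: cells exposed for 96 hours before readout; 0% = vehicle DMSO and 100% = killing by high DMSO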); conditions: ICB984 medulloblastoma cells, drug combinations, stronger effect = higher value
[4] = LFS_MB_1R medulloblastoma cell growth inhibition, synergistic combos for chromothripsis tumors, cisplatin or BGB combos (AID 1671452); conditions: LFS_MB_1R medulloblastoma cells, stronger effect = higher value;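 further: cells exposed for 96 hours before readout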
[5] = HTB85 osteosarcoma cell growth inhibition, synergistic combos for chromothripsis tumors, BGB or cisplatin IC20 combos (AID 1671453); conditions: HTB85 osteosarcoma cells, drug combinations, stronger effect = higher value;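 further: cells exposed for 96 hours before readout; 0% = vehicle DMSO and 100% = high DMSO killing control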
[6] = CRL2098 osteosarcoma cell growth inhibition, synergistic combos for chromothripsis tumors, BGB or cisplatin IC20 combos (AID 1671454); conditions: CRL2098 osteosarcoma cells, drug combinations, stronger effect = higher value;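 further: cells exposed for 96 h before readout; 0% = vehicle DMSO and 100% = killing by high DMSO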
[7] = HD-MB03 medulloblastoma cell growth inhibition, synergistic combos for chromothripsis tumors, BGB or cisplatin IC20 combos (AID 1671455; in the data active means inhibition above about 83%;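 further: 0% = vehicle DMSO and 100% = high DMSO as cytotoxic control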); conditions: HD-MB03 medulloblastoma cells, stronger effect = higher value
[8] = UWB1.289 ovarian carcinoma cell growth inhibition, synergistic combos for chromothripsis tumors, BGB or cisplatin combos (AID 1671456); conditions: UWB1.289 ovarian carcinoma cells, stronger effect = higher value;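 further: cells exposed to compound for four days; 0% = vehicle DMSO and 100% = killing by high DMSO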
[9] = LFS_MB_2R medulloblastoma cell growth inhibition, synergistic combos for chromothripsis tumors, cisplatin combos (AID 1671457); conditions: LFS_MB_2R medulloblastoma cells, stronger effect = higher value;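 further: cells exposed to compound for four days before readout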
[10] = MDA-MB-436 breast carcinoma cell growth inhibition, synergistic combos for chromothripsis tumors, BGB or cisplatin combos (AID 1671458; call rule not given here;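 further: cells exposed for 96 hours; 0% = vehicle DMSO and 100% = killing by high DMSO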); conditions: MDA-MB-436 breast carcinoma growth inhibition, drug combinations, stronger effect = higher value
[11] = UWB1.289_BRCA1 ovarian cancer growth, cell-based, BGB or cisplatin combinations (AID 1671459); conditions: UWB1.289 BRCA1 ovarian carcinoma, drug combinations, stronger effect = higher value
[12] = human astrocyte viability loss, single and combined drugs, cytotoxicity control for chromothriptic childhood tumor combination screen, cell-based, BGB or cisplatin IC20 combos (AID 1671460); conditions: Human astrocytes, drug combinations, stronger effect = higher value;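 further: cells exposed to compounds for 96 hours before viability readout; 0% = vehicle and 100% = killing control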
[13] = growth inhibition of BT084 medulloblastoma cells, cell-based, ICGC_MB145, cisplatin and BGB IC40 combos (AID 1671461); conditions: drug combinations, stronger effect = higher value;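 further: cells exposed to drugs for 96 hours; 0% = vehicle DMSO and 100% = high DMSO full killing control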
[14] = growth inhibition of RCMB18 medulloblastoma cells, cell-based, cisplatin and BGB IC40 combos (AID 1671462); conditions: stronger effect = higher value;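 further: cells exposed to compound for four days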
[15] = growth inhibition of CRL1545 osteosarcoma cells, cell-based, cisplatin and BGB IC20 combos (AID 1671464); conditions: stronger effect = higher value;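 further: cells exposed to compound for 96 hours before readout; 0% = vehicle DMSO and 100% = high DMSO killing control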
[16] = measured here: combination with BGB IC40, at 0.05 µM
[17] = measured here: with BGB IC20 combination, at 0.5 µM
[18] = measured here: with cisplatin IC20 combination, at 0.5 µM
[19] = measured here: combination with cisplatin, at 0.5 µM
[20] = measured here: combination with cisplatin, at 5 µM

O=c1[nH]c(=S)[nH]c(/N=C/c2ccccc2)c1N=Cc1ccccc1
inhibition ([1]; at 0.5 µM, stronger effect = higher value): 10.8% (inactive) and -1.11% (inactive)
inhibition ([1]; measured here: combination with BGB IC20, at 0.005 µM): 7.44% and 1.3%
inhibition ([1]; measured here: combination with BGB IC40, at 0.005 µM): -16.5% and -26.2%
inhibition [1, 16]: 0.419% and 2.63%
inhibition ([1]; measured here: combination with cisplatin, at 0.5 µM, stronger effect = higher value): 24.4% and -35.7%
inhibition ([1]; measured here: combination with cisplatin, at 5 µM, stronger effect = higher value): -12.6% and -19.3%
inhibition ([2]; BGB combo, at 5 µM): -34% and -42.2%
inhibition ([2]; at 0.5 µM): -32.1% (inactive) and -19.5% (inactive)
inhibition ([2]; cisplatin combo, at 5 µM): -21.4% and -48.2%
inhibition [2, 17]: -30.4% and -16.3%
inhibition [2, 18]: -42.2% and -15.7%
inhibition ([2]; single agent, at 5 µM): -37.4% and -37%
inhibition ([3]; BGB IC20 combo, at 0.005 µM): 1.63% and -15.3%
inhibition ([3]; BGB IC40 combo, at 0.005 µM): -50.4% and 4.14%
inhibition ([3]; BGB IC40 combo, at 0.05 µM): -19.4% and -32.8%
inhibition ([3]; at 0.5 µM): -11.2% (inactive) and -6.96% (inactive)
inhibition ([3]; cisplatin combo, at 0.05 µM): -22.8% and -39.7%
inhibition ([3]; cisplatin combo, at 0.5 µM): -24.4% and 3.72%
inhibition ([3]; cisplatin combo, at 5 µM): -19.7% and -8.53%
inhibition ([3]; measured here: 5 uM single agent, at 5 µM): -28.4% and -9.24%
inhibition ([4]; at 0.5 µM): -24.3% (inactive) and -5.83% (inactive)
inhibition [4, 16]: -16.1% and -5.8%
inhibition [4, 19]: -52.1% and -29.6%
inhibition [4, 20]: -67.9% and -16.8%
inhibition ([5]; at 0.5 µM): -24.2% (inactive) and -31.7% (inactive)
inhibition ([5]; measured here: with BGB IC20, at 0.5 µM): -36.7% and -29.2%
inhibition ([5]; measured here: with BGB IC20, at 5 µM): -72.3% and -10.6%
inhibition ([5]; measured here: with cisplatin IC20, at 0.5 µM): -17.7% and -30.3%
inhibition ([5]; measured here: with cisplatin IC20, at 5 µM): -46.1% and -5.16%
inhibition ([5]; single agent, at 5 µM): -26.4% and -23.9%
inhibition ([6]; at 0.5 µM): -71.1% (inactive) and -62.3% (inactive)
inhibition ([6]; measured here: combination with BGB at IC20, at 0.5 µM): -91.5% and -60.8%
inhibition ([6]; measured here: combination with cisplatin at IC20, at 0.5 µM): -66.2% and -85.1%
inhibition ([7]; at 0.5 µM): -16.3% (inactive) and -12.6% (inactive)
inhibition ([7]; measured here: combo with BGB at IC20, at 0.5 µM): -14.6% and -13.1%
inhibition ([7]; measured here: combo with cisplatin at IC20, at 0.5 µM): -24.1% and -18.2%
inhibition ([8]; at 0.5 µM): -10.1% (inactive) and -11.6% (inactive)
inhibition ([8]; measured here: inhibition with BGB combination, at 0.05 µM): -8.71% and -6.64%
inhibition ([8]; measured here: inhibition with cisplatin combination, at 0.05 µM): -18.2% and -17.6%
inhibition ([9]; at 0.5 µM): -2.17% (inactive) and -7.03% (inactive)
inhibition [9, 19]: 4.09% and -15.4%
inhibition [9, 20]: -75.4% and -34.5%
inhibition ([10]; at 0.5 µM): -13.4% (inactive) and -8.5% (inactive)
inhibition ([10]; measured here: BGB combination, at 0.5 µM): -4.77% and -3.51%
inhibition ([10]; measured here: BGB combination, at 5 µM): -0.125% and 9.68%
inhibition ([10]; measured here: cisplatin combination, at 0.5 µM): -26% and -20.1%
inhibition ([10]; measured here: cisplatin combination, at 5 µM): -13.5% and -24.6%
inhibition ([11]; BGB combination, concentration series, at 5 µM): -20.1% and -21%
inhibition ([11]; at 0.5 µM): -11.1% (inactive) and -17.6% (inactive)
inhibition ([11]; cisplatin combination, concentration series, at 5 µM): -0.543% and -15.8%
inhibition ([12]; at 0.5 µM): -14.7% (inactive) and -11.3% (inactive)
inhibition ([12]; measured here: combo with BGB IC20, at 0.5 µM): -6.75% and -6.18%
inhibition ([12]; measured here: combo with cisplatin IC20, at 0.5 µM): -39.7% and -17.5%
inhibition ([13]; at 0.5 µM): -0.252% (inactive) and 5.93% (inactive)
inhibition ([13]; cisplatin combination, at 0.5 µM): -5.14% and -7.54%
inhibition ([13]; cisplatin combination, at 5 µM): -2.96% and -198%
inhibition ([13]; measured here: BGB IC40 combination 0.05 uM, at 0.05 µM): 11.6% and -6.05%
inhibition ([13]; single agent, at 5 µM): -8.91% and -10.5%
inhibition ([14]; at 0.5 µM): -27.2% (inactive) and -2.36% (inactive)
inhibition ([14]; cisplatin combo, at 5 µM): -73.6% and -65.6%
inhibition ([14]; measured here: BGB IC40 combination, at 0.05 µM): -4.14% and 6.35%
inhibition [14, 19]: -76.9% and 2.66%
inhibition ([14]; single agent, at 5 µM): -10.2% and -0.506%
inhibition ([15]; at 0.5 µM): -63.6% (inactive) and -4.77% (inactive)
inhibition [15, 17]: -46.4% and -22.1%
inhibition [15, 18]: -76% and 2.34%
inhibition ([15]; single agent, at 0.05 µM): -68.7% and -41.2%
inhibition ([15]; single agent, at 5 µM): -27.1% and -36.4%

— PubChem BioAssay
